Bioassay records as filed in PubChem BioAssay.
A selection: hits, their analogues and other compounds. The true share with any hit is near 1.1%.
RXFP1 agonist: activates the human relaxin receptor RXFP1; actives 0.3% (n = 370,000); Q9HBX9; Potency, µM (titrated, usually from 57.5 µM), for inactives: top-dose activation, actives largely listed as activators; HEK293T-RXFP1 cAMP TR-FRET, 30 min; response scale: percent of porcine relaxin response, buffer zero; AID 2676; active = well fitted activation curve with a large enough effect; inconclusive = small, poorly fitted or top-dose-only effect; also: potency is read from the fitted curve at half-maximal effect; % is scaled to controls: 0 for no effect and ±100 for the full control effect; nearly all actives have a fitted effect of over 60% in size
Target sequence (Q9HBX9 whole entry, looked up): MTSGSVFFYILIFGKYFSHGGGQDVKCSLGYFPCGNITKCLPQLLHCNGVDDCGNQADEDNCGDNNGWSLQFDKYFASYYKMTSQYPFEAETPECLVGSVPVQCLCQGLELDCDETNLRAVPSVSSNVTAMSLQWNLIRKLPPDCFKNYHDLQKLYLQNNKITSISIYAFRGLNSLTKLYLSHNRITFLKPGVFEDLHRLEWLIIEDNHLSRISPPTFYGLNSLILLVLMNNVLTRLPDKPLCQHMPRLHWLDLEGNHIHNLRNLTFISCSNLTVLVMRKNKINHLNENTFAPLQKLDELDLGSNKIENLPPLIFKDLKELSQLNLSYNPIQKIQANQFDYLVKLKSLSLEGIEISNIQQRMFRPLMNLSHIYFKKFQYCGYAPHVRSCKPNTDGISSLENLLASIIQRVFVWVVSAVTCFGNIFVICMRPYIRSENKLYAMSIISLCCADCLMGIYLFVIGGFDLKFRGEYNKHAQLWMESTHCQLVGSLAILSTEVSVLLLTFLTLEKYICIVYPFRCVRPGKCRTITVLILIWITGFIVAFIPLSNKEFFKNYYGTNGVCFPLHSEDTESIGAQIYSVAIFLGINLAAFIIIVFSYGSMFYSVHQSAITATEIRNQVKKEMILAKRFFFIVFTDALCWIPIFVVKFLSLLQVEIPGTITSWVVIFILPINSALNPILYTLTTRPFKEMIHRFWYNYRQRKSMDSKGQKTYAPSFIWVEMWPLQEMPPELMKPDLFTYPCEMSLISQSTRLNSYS
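cAMP rise read by TR-FRET after 30 min, 37C compound exposure (up to 58 uM) in RXFP1-transfected HEK293 cells with Ro 20174 present. EC50 from Hill-equation fits, with 29 nM porcine relaxin as 100% and buffer as basal.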
TRPV1 potentiator: potentiators of human vanilloid receptor 1 (TRPV1). potentiation, % at 8.33 µM. actives 0.02% (n = 320,000). TRPV1-expressing cells, Fluo-8 calcium influx, capsaicin EC20 potentiation. Q8NER1; in the data active = potentiation above about 80%; inconclusive = between about 30% and that limit; also: 0% is about no effect
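Cells expressing TRPV1 were dye-loaded with Fluo-8 and read kinetically: 10 s baseline, 3 min after compound (agonist portion), then 2 min after EC20 capsaicin (allosteric enhancer portion). Calcium-bound dye fluorescence at 480/520 nm.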
gsp antag: antagonists of gsp mutant (McCune-Albright syndrome) | gsp-mutant cells, cAMP HTRF, 30 min | Potency, µM (top dose mostly 76.9 µM), for inactives: at the highest dose activity change, negative = inhibition, actives largely listed as inhibitors | actives 0.4% (n = 340,000); calls by dose curve; cell line not stated here;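 also: intracellular cAMP measured with PDE inhibitor Ro 20-1724 present during compound exposure; potency is read from the fitted curve at half-maximal effect; % is scaled to controls: 0 for no effect and ±100 for the full control effect; nearly all actives have a fitted effect of over 65% in size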
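HTRF cAMP measurement after 30 min RT detection following 30 min, 37C compound treatment alongside […] (added as 300 uM solution) in G418-selected cells seeded at 2000/well and grown 16–24 h.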
TRPV1 agonist: human TRPV1 agonism | Q8NER1 | TRPV1-expressing cells, Fluo-8 calcium influx, agonist mode | activation, % at 8.33 µM | actives 0.19% (n = 320,000); in the data active = activation above about 80%; inconclusive = between about 30% and that limit; also: 0% is about no effect
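Cells expressing TRPV1 were dye-loaded with Fluo-8 and read kinetically: 10 s baseline, 3 min after compound (agonist portion), then 2 min after EC20 capsaicin (allosteric enhancer portion). Calcium-bound dye fluorescence at 480/520 nm.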
RXFP1 antag: antagonists of human relaxin receptor RXFP1. HEK293-RXFP1, relaxin-stimulated cAMP HTRF, 30 min; active compounds read low. activity change, negative = inhibition, % at 57.5 µM. actives 0.59% (n = 350,000);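 active = activity change of -60% or lower, but not beyond a set lower limit; inconclusive = change between -60% and -40%, or beyond the set limit; inactive = change above -40%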; also: % is scaled to controls: 0 for no effect and ±100 for the full control effect
gsp agonist: gsp mutant agonism; gsp mutant cells, cAMP HTRF, 30 min; Potency, µM (top dose mostly 76.9 µM), for inactives: at the highest dose activation (cAMP increase), hits mostly activators; actives 0.13% (n = 340,000); active = well fitted activation curve with a large enough effect; inconclusive = small, poorly fitted or top-dose-only effect, or another doubt; inactive = no such curve, though single readings can be large or run the other way; cell line not stated here;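 also: phosphodiesterase inhibitor Ro 20-1724 added with compounds to block cAMP breakdown; potency is read from the fitted curve at half-maximal effect; nearly all actives have a fitted effect of over 60% in size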
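Cells in DMEM/10% FBS with G418 were pretreated with compounds in DMSO plus […] (300 uM stock) for 30 min at 37C. cAMP was measured by HTRF (cAMP-d2 plus anti-cAMP antibody-K) after 30 min at room temperature.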
An asterisk follows results filed as active; ? = inconclusive; · = not tested or not shown; ! = not active in a repeat; [ ] = dose if it differs, or a comment.

SMILES	RXFP1 agonist	TRPV1 potentiator	gsp antag	TRPV1 agonist	RXFP1 antag	gsp agonist
COc1cc(OC)c(OC)cc1/C=C1/C(=O)NC(=O)N(Cc2ccccc2)C1=O	-0.1%	12.9	10.1%	1.1	-63.6*	-3.4%
CCN(C(=O)CN1CC=C(c2ccccc2)CC1)c1c(N)n(Cc2ccccc2)c(=O)[nH]c1=O	-0.4%	-12.6	9.6%	-1.6	-61.0*	7.9%[15.4 µM]
O=S(=O)(O)C(F)(F)C(F)(F)C(F)(F)C(F)(F)C(F)(F)C(F)(F)C(F)(F)C(F)(F)F	·	·	·	·	-14.3	·
Oc1ccc(-[n+]2c(-c3ccccc3)cc(-c3ccccc3)cc2-c2ccccc2)cc1	0.1%	-10.5	50.1µM*	-1.3	·	·
N#CC(C#N)=NNc1ccc([N+](=O)[O-])cc1	1.1%	11.3	50.1µM*	-0.2	-28.6	-19.4%
Fc1ccccc1CNCCc1c[nH]c2ccccc12	0.4%	-2.5	15.5%	6.1	-14.4	-4.5%
CC[N+]1(CC)CCC(OC(=O)C(O)(c2ccccc2)c2ccccc2)C1 (stereo unspecified)	·	·	·	·	9.9	·
Oc1ccc(Cl)cc1Cc1ccccc1	·	·	4.2%	·	-82.4*!	-3.1%
Cc1ccccc1CN1C(=O)C(C)N=C(c2ccccc2)c2ccccc21 (stereo unspecified)	1.9%	·	·	·	-69.8*	·
CCOC(=O)c1c(NC(NC(=O)CF)C(Cl)(Cl)Cl)sc2c1CCCC2 (stereo unspecified)	0.5%	6.6	-19.0%	4.6	-61.0*	-2.0%[15.4 µM]
O=C1NC(=O)N(c2cccc(Cl)c2)C(=O)/C1=C\c1ccc(Sc2nc3ccccc3[nH]2)o1	4.9%	-1.0	-2.9%	15.1	-31.7	21.0%
Cc1c(N=Nc2c(O)[nH]c(=S)[nH]c2=O)c(=O)n(-c2ccccc2)n1C	-1.6%	2.5	2.5%	-3.1	12.2	4.8%[15.4 µM]
CC(Cc1ccccc1)NCCCCl (stereo unspecified)	·	·	·	·	-6.6	·
O=C(O)c1cccc(N=Nc2c(O)[nH]c(=O)[nH]c2=O)c1	8.9%	8.8	2.9%	-2.1	6.2	19.6%
CN(C)c1ccc(/C=C/c2cc[n+](C)c3ccccc23)cc1	-8.4%	12.7	?	-5.6	-95.4*!	-128.1%
Cc1ccccc1-n1nc(C)c2c1NC(=O)CSC2c1ccccc1C(F)(F)F (stereo unspecified)	-6.0%	·	·	·	-19.4	·
CCc1ccc(NC(=O)c2cnc3sc(N4CCCC4)nn3c2=O)cc1	?	·	·	·	7.8	·
CCN(CC)C(=O)[C@@H]1C=C2c3cccc4[nH]cc(c34)C[C@H]2N(C)C1	·	·	·	·	8.3	·
CC(=O)c1c(O)n(-c2cccc(Cl)c2)c(=O)[nH]c1=O (tested in a mixture with another compound)	-0.8%	7.6	4.5%	-6.3	1.6	-0.7%[15.4 µM]
O=c1[nH]c(=S)[nH]c(O)c1N=Nc1ccc(SC(F)F)cc1	12.5%	4.0	-11.9%	-2.7	-70.7*	15.5%[15.4 µM]
CC[C@H](OC(C)=O)C(C[C@H](C)NC)(c1ccccc1)c1ccccc1	·	·	·	·	-21.6	·
S=C1CN=C(c2ccccc2)c2cc(Cl)ccc2N1	-0.3%	-14.6	-11.2%	8.5	-111.1*	9.2%
CCOC(=O)c1c(NC(=O)c2c(N)n(CCCOC)c3nc4ccccc4nc23)sc2c1CCCC2	2.3%	-3.7	1.7%	0.6	-11.2	6.6%
Cc1c(C(c2ccc(Cl)cc2Cl)c2c(O)c3ccccc3oc2=O)c(=O)n(-c2ccccc2)n1C (stereo unspecified)	5.6%	82.5*	-5.8%	-3.9	-8.9	-9.1%
CN(CC(=O)Nc1cccc(F)c1)CC(=O)Nc1cccc(S(=O)(=O)N(C)c2ccccc2)c1	·	·	50.1µM*	·	-8.8	-0.9%[15.4 µM]
SMILES	RXFP1 agonist	TRPV1 potentiator	gsp antag	TRPV1 agonist	RXFP1 antag	gsp agonist
FC(F)(F)c1ccccc1CNCCc1c[nH]c2ccccc12	-0.3%	6.6	1.7%	12.3	-101.0*	-5.7%
Cn1c(O)c(Cc2ccc(OCc3ccccc3)cc2)c(=O)n(C)c1=O	2.6%	6.3	7.08µM*	4.2	-2.9	-7.1%
CC(=O)[O][Hg][c]1ccccc1	·	·	·	·	-15.2	·
O=C1NC(=O)N(c2ccccc2)C(=O)/C1=C/c1ccc(Sc2ccccc2)o1	4.6%	-5.5	-3.3%	5.9	-109.3*	?
CCN1C(=O)C(=C2C=C(C)N(Cc3ccco3)C(C)=C2)C(=O)N(CC)C1=S	28.2µM*	-13.5	21.1%	25.7	18.7	?
O=C1OC(CCN2CCCCC2)OC1(c1ccccc1)c1ccccc1 (stereo unspecified)	·	·	·	·	20.7	·
CCCCCSc1cc(OC)c(CCNC)cc1OC	-0.9%	-2.5	-7.4%	-1.3	-27.1	-4.6%
CC[n+]1c(-c2ccccc2)c2cc(N)ccc2c2ccc(N)cc21	·	·	?	·	-85.0*!	24.9%
COc1cc(OC)c(OC)cc1/C=C1\C(=O)NC(=O)N(Cc2ccccc2)C1=O	1.2%	4.1	3.0%	-0.7	-9.2	-1.4%[15.4 µM]
CCN(CC)C(=O)c1ccc(NC(=O)Cn2nc(-c3ccc(C)cc3)c3ccccc3c2=O)cc1	20.0%	·	·	·	-2.5	·
O=c1nc(/C=C/c2ccc(Cl)cc2Cl)cc(C(F)(F)F)[nH]1	0.4%	8.9	-5.5%	-0.7	-74.6*	?
CN(C)c1ccc(/C=C2/C(=O)NC(=O)N(Cc3ccco3)C2=O)cc1	-2.4%	13.7	-33.8%	-5.5	5.5	-16.7%
CCOC(=O)C1CCCN(c2ccc([N+](=O)[O-])c3nonc23)C1 (stereo unspecified)	11.6%	-9.8	-2.0%	105.1*	8.2	10.4%
CCOc1ccc(-c2cc(C)[n+](CCc3ccc(OC)c(OC)c3)c(-c3ccc(OCC)cc3)c2)cc1	2.0%	8.9	-14.1%	-0.9	-84.3*	8.7%[15.4 µM]
CN1C(=O)C(=Cc2ccc(N3CCCCCC3)cc2)C(=O)N(C)C1=O	-6.8%	-2.6	35.5µM*	5.7	-20.2	-2.2%[15.4 µM]
Cc1cc(C(C#N)c2ccc(Cl)cc2)c(Cl)cc1NC(=O)c1cc(I)cc(I)c1O (stereo unspecified)	0.1%	0.7	?	-0.6	-111.9*	·
CN1C(=O)/C(=C/c2cccn2-c2ccc3ccccc3c2)C(=O)NC1=S	2.5%	10.9	9.1%	1.3	-97.0*	0.9%
COc1ccc(S(=O)(=O)N(C)C[C@H]2OCCCC[C@@H](C)Oc3ccc(N(C)C)cc3C(=O)N([C@H](C)CO)C[C@@H]2C)cc1	·	·	·	·	3.8	-46.5%
O=C1NC(=O)N(Cc2ccccc2)C(=O)/C1=C/C=C/c1ccco1	-2.9%	-8.5	50.1µM*	20.0	?	18.5%
Cc1ccc2c(c1)C1CN(C)CCC1N2 (stereo unspecified)	·	·	·	·	7.9	·
CC(Cc1ccccc1)N(C)Cc1ccco1 (stereo unspecified)	·	·	·	·	7.2	·
CCOC(=O)C1(c2ccccc2)CCN(CCc2ccc(N)cc2)CC1	·	·	·	·	-13.0	·
C[n+]1ccc(-c2ccccc2)c2ccccc21	0.1%	?	4.7%	-4.3	·	·
Cc1oc(-c2ccccc2)nc1CN1C(=O)C(C)N=C(c2ccccc2F)c2cc(Cl)ccc21 (stereo unspecified)	1.9%	-2.5	?	11.5	·	7.6%
